Laboratory results: PubChem BioAssay AID977606 (Broad Institute, 2014)
Screen size: about 1,500 compounds; about 430 (29%) were called active. No rule for the calls is given here. The list is a sample of the results. Entries with a potency or affinity are not part of this list.

Assay: glucose-independent GLuc insulin release activation – cell-based, INS-1E, Gaussia luciferase, luminescence, cherry-pick, counter-screen for glucose-dependent insulin secretion activators, dose response (AID 977606)
Conditions: INS-1E Gaussia luciferase insulin secretion, no glucose, 100% = twice neutral-control luminescence; series mostly up to 35 µM

Row | Compound | outcome
1 | O=C(Nc1ccc(S(=O)(=O)N2CCOCC2)cc1)c1ccc(=O)[nH]c1 | inactive
2 | O=C(NCc1ccc(Cl)cc1)c1cc(=O)[nH]c2ccc(S(=O)(=O)N3CCOCC3)cc12 | inactive
3 | COc1ccc2[nH]c3c(NCCCN4CCCC4=O)ncnc3c2c1 | inactive
4 | O=c1c(Cc2ccc(Cl)cc2Cl)c(O)ccn1CC(F)(F)F | inactive
5 | CCNc1nc(NCC)nc(Nn2cnnc2)n1 | inactive
6 | CS(=O)(=O)N1CCCCC1c1cc(C(=O)Nc2cccc3c2CCCC3)no1 (centres undefined) | inactive
7 | CCOC(=O)c1nc(SC)n(C)c1C(=O)OCC | inactive
8 | COc1ccc2c(c1)C(C)(Cc1ccc(C(=O)c3ccccc3)cc1)C(=O)N2 (centres undefined) | inactive
9 | Cc1ccc(/C=N/n2c(-c3cccnc3)n[nH]c2=S)s1 | inactive
10 | O=C(O)c1ccc(/C=N/n2c(C3CCCCC3)n[nH]c2=S)cc1 | inactive
11 | C[C@H]1[C@@H](c2ccccc2)Oc2c(Cl)cccc2S(=O)(=O)N1C | inactive
12 | O=C(COc1ccccc1)N(Cc1cccc(F)c1)C1CCS(=O)(=O)C1 (centres undefined) | inactive
13 | Cc1cccc(NCc2ccccc2)c1 | inactive
14 | Cc1ccc(NCc2cccc(B(O)O)c2)cc1 | inactive
15 | Cc1cc(C)cc(Cn2c3ccc(NC(=S)NCc4ccccc4F)cc3c(=O)n2C)c1 | inactive
16 | CC(C)Oc1ccc(C(=O)CCN2CCOCC2)cc1 | inactive
17 | O=C(CCN1CCOCC1)c1ccc(N2CCCCC2)cc1 | inactive
18 | O=C(c1ccc2c(c1)OCO2)N1CCc2ccccc2C1 | inactive
19 | CC(=O)NC1C(=O)N(CCN2CCOCC2)c2ccc(Br)cc21 (centres undefined) | inactive
20 | CCCn1c2ccccc2c2cn[nH]c(=O)c21 | inactive
21 | CC1CCC(NCCNC(=O)c2ccco2)CC1 (centres undefined) | inactive
22 | Cc1ccc(S(=O)(=O)Nc2nc(C)cc(NN)n2)cc1 | inactive
23 | FC(F)(F)c1cc(-c2ccccc2)nc(-n2cc(Cl)cn2)n1 | inactive

Row | Compound | outcome
24 | Cn1c(=O)c2[nH]c(SCc3ccccn3)nc2n(C)c1=S | inactive
25 | O=C(NCCN1CCN(C(=O)c2ccccc2Cl)CC1)C(=O)NCc1ccccc1 | inactive
26 | CC(=O)Nc1nc(NCc2ccccc2Cl)n(-c2ccccc2)n1 | inactive
27 | CC(C)Nc1nc(Nc2ccc(C(N)=O)cc2)c2sccc2n1 | inactive
28 | CCSc1nnc2ccc(-c3cccs3)nn12 | inactive
29 | O=C(CCS(=O)(=O)c1ccc(Cl)cc1)Nc1ccc(N2CCOCC2)cc1 | inactive
30 | COc1ccc(/C=C/c2nc(C#N)c(NCCN(C)C)o2)cc1OC | inactive
31 | CCOC(=O)C1(C)CCCCN1C(=O)c1cccc(Cl)c1 (centres undefined) | inactive
32 | CCCCNC(=O)C1(C)CCN1C(=O)c1cc2ccccc2s1 (centres undefined) | inactive
33 | CCc1nc(N)nc2c1C(=O)CC(C)(C)C2 | inactive
34 | COc1ccc(CCN2C(=O)CC(Cc3ccccc3)C2=O)cc1OC (centres undefined) | inactive
35 | CNc1ccc(-c2ccccc2OC)cn1 | inactive
36 | CCOC(=O)c1c(S(=O)(=O)NCCc2ccc(OC)c(OC)c2)c(C)n(C)c1C | inactive
37 | COc1ccc(-c2nc3cccc(C)n3c2NCc2ccco2)cc1OC | inactive
38 | COc1ccc(CCNC(=O)CCn2c(=O)c3ccccc3n(CC(=O)NCC3CCCO3)c2=O)cc1OC (centres undefined) | inactive
39 | COc1ccc(-c2noc(CCC(=O)Nc3cccnc3)n2)cc1OC | inactive
40 | Cc1cc(NS(=O)(=O)c2ccc(NC(=O)C(C)Oc3ccccc3Cl)cc2)no1 (centres undefined) | inactive
41 | CC1(C)CC(=O)C(C=NC2CC(C)(C)NC(C)(C)C2)=C(O)C1 | inactive
42 | COCCNc1nc(NC(C)C)nc2ccsc12 | inactive
43 | CCn1nnnc1NCc1ccc(OCc2c(F)cccc2Cl)c(OC)c1 | inactive
44 | COCCN1Cc2cccc(C(=O)NCc3ccccc3OC)c2C1=O | inactive
45 | COc1ccc2ccc(=O)oc2c1CC=C(C)C | inactive
46 | COc1cc2ccc(C(C)=O)cc2cc1OC | inactive

Row | Compound | outcome
47 | Cc1ccc(NC(=O)CN(C(=O)N2CCN(C)CC2)S(=O)(=O)c2ccc(C)cc2)cc1 | inactive
48 | FC(F)(F)c1cc(CCN2CCNC[C@@H]2Cc2ccccc2)cc(C(F)(F)F)c1 | inactive
49 | NC(=O)C1CCN(C(=O)CCNS(=O)(=O)c2ccccc2F)CC1 | inactive
50 | COc1ccccc1C(OC(=O)c1cccs1)C(=O)NCC1CCCO1 (centres undefined) | inactive
51 | CC(=O)Nc1cccc(-n2c(=O)n(Cc3ccccc3)c(=O)c3[nH]cnc32)c1 | inactive
52 | O=C(c1cccs1)N(Cc1cccc(F)c1)C1CCS(=O)(=O)C1 (centres undefined) | inactive
53 | C/C(=N/Oc1nc(C)cc(C)n1)c1ccc(F)cc1 | inactive
54 | C=CCn1c(O)c(N=NC(=O)CNC(=O)c2ccco2)c2ccccc21 | inactive
55 | CC(C)COC(=O)N1C[C@H](O)C[C@H]1C(=O)Nc1ccc(Cl)cc1 | inactive
56 | COc1ccc(CNC(=O)c2cnn3c(C(F)F)cc(C)nc23)cc1 | inactive
57 | Cn1cc(C(=O)NCC(=O)Nc2ccccc2Br)cn1 | inactive
58 | COc1ccccc1-c1cnc2c(Nc3cccc(OC(F)(F)C(F)F)c3)nccn12 | inactive
59 | O=C1CC(NS(=O)(=O)c2cccs2)CN1c1cccc(F)c1 (centres undefined) | inactive
60 | CC1(C)Cc2c(cnn2-c2ccccc2)C(NC(=O)CCN2CCCC2=O)C1 (centres undefined) | inactive
61 | COc1ccc(C2CC(c3ccc(OC)c(OC)c3)=NN2C(=O)c2ccccc2)cc1 (centres undefined) | inactive
62 | COc1ccc(-c2cc(C(F)(F)F)n3nc(C(=O)O)cc3n2)cc1OC | inactive
63 | Cc1ccccc1Cc1c(C)nc2c(C(=O)NCc3ccco3)cnn2c1C | inactive
64 | Cn1nnnc1Sc1ncnc2scc(-c3ccc(F)cc3)c12 | inactive
65 | CCOc1nc(CC(C)C)c2c(c1C#N)CC(C)(C)OC2 | inactive
66 | CCOc1ncccc1C(=O)Nc1ccccc1F | inactive
67 | CCOc1nc(Nc2ccccc2F)nc(OCC)n1 | inactive
68 | COc1ccc(NC(=O)C2(c3ccc(NC(=O)c4ccc(OC)cc4)cc3)CCCC2)cc1 | inactive
69 | Cc1cccc(C(=O)NC(=S)NNC(=O)COc2c(C)cccc2C)c1 | inactive

Row | Compound | outcome
70 | CC(=O)c1cccc(NC(=O)CCC(=O)Oc2ccc(C)cc2)c1 | inactive
71 | COc1ccc(C(=O)Nc2ccccc2C(=O)Nc2ccncc2)cc1 | inactive
72 | CCOc1ncccc1C(=O)Nc1cccc(S(=O)(=O)NC2=NCCC2)c1 | inactive
73 | CCCCn1c(N2CCCC2)nc2c1c(=O)[nH]c(=O)n2C | inactive
74 | C/C(Cl)=C\Cn1c(N2CCCC2)nc2c1c(=O)[nH]c(=O)n2C | inactive
75 | COc1cc2c(cc1OC)-c1cc(N3CCc4ccccc43)nc(=O)n1CC2 | inactive
76 | Cc1nc2c(c(N3CCOCC3)n1)OCC(=O)N2 | inactive
77 | COc1ccc(OCCCCN(C)Cc2ccccc2)cc1 | inactive
78 | CCC(C)c1ccccc1OCCn1ccnc1 (centres undefined) | inactive
79 | CC1(C(=O)NS(=O)(=O)c2ccc(C#N)cc2)CCN1C(=O)C1(c2ccccc2)CCCC1 (centres undefined) | inactive
80 | CC1(C(=O)N2CCCCC2)CCN1C(=O)C1(c2ccccc2)CC1 (centres undefined) | inactive
81 | Cc1noc(C)c1S(=O)(=O)NC(=O)C1(C)CCN1C(=O)C1(c2ccc(Cl)cc2)CCC1 (centres undefined) | inactive
82 | CC1(C(=O)NS(=O)(=O)c2ccc(Cl)s2)CCN1C(=O)C1(c2ccc(Cl)cc2)CCC1 (centres undefined) | inactive
83 | COC(=O)COc1ccc(C)cc1-n1nc2ccccc2n1 | inactive
84 | O=c1[nH]c(CN2CCN(c3ccc(O)cc3)CC2)nc2scc(-c3ccc(Cl)cc3)c12 | inactive
85 | O=C(NCc1ccccc1)c1cccnc1Sc1ccccc1 | inactive
86 | CCC(O)c1nc2ccccc2n1CCc1ccccc1 (centres undefined) | inactive
87 | CC1(C)Cc2c(c(-c3ccco3)nc3n[nH]c(N)c23)CO1 | inactive
88 | COc1ccc(CCNC(=O)CN2c3cccc4cccc(c34)S2(=O)=O)cc1OC | inactive
89 | Fc1cccc(-c2nnn3c2nc(Cl)c2ccccc23)c1 | inactive
90 | CC(=O)c1c(C)oc2ccc(NS(=O)(=O)c3ccc(F)cc3C)cc12 | inactive
91 | CCOC(=O)Cc1nn(Cc2ccccc2)c(=O)c2ccccc12 | inactive
92 | O=S(=O)(Nc1ccc(-c2ccc3nncn3n2)cc1)c1ccccc1Cl | inactive

Row | Compound | outcome
93 | Cc1nc(N)c(C#N)c(-c2cccnc2)c1C | inactive
94 | N#Cc1c(-c2ccncc2)cc(-c2ccc(F)cc2)nc1N | inactive
95 | COc1ccc(Cn2c(=O)c3[nH]cnc3n(-c3ccccc3C)c2=O)cc1 | inactive
96 | CC(=O)c1ccc2c(c1)N(Cc1ccccc1)C(=O)C(C)S2 (centres undefined) | inactive
97 | Cc1ccc(OCC(=O)NNC(=O)CCC(=O)Nc2ccc(C)cc2C)cc1 | inactive
98 | Cc1ccccc1NC(=O)c1ccc(OCc2c(C)noc2C)cc1 | inactive
99 | COc1ccc(CO/N=C/c2c(C)[nH]c(=O)[nH]c2=O)cc1 | inactive
100 | CCc1nc2c(nnn2Cc2ccc(F)cc2)c(=O)[nH]1 | inactive
101 | Cc1ccccc1-c1n[nH]c(=S)n1/N=C/c1c(C)nn(-c2ccccc2)c1C | inactive
102 | S=c1[nH]nc(-c2ccccc2)n1/N=C/c1c[nH]c2ccccc12 | inactive
103 | CCOC(=O)c1oc2cc(O)cc(C)c2c1C | inactive
104 | C=CCNc1sc(C(=O)C2CC2)c(N)c1C#N | inactive
105 | Cc1cccc(N2CCN(C(=O)c3cccn4c(=O)c5c(C)c(C)sc5nc34)CC2)c1C | inactive
106 | Cc1ccc(F)cc1NC(=O)c1sc2ncn(CC(=O)N3CCN(c4ccccn4)CC3)c(=O)c2c1C | inactive
107 | O=C(CCc1ccccc1)NNC(=O)COc1ccccc1Cl | inactive
108 | COc1ccc(/C=N/Nc2ncnc3c2[nH]c2ccccc23)c(OC)c1OC | inactive
109 | Cn1c(N)c(C(c2ccccc2)c2c(N)n(C)c(=O)n(C)c2=O)c(=O)n(C)c1=O | inactive
110 | O=c1cc(Cl)[nH]c(=O)n1Cc1ccccc1 | inactive
111 | O=c1cc(-c2ccncc2)oc2c1ccc1ccccc12 | inactive
112 | CC(C)Cn1c(Cc2ccccc2)n[nH]c1=S | inactive
113 | COc1ccc(S(=O)(=O)N(C)CC(=O)Nc2ccc3c(c2)OCCO3)cc1OC | inactive
114 | O=C(O)Cc1ccc(NS(=O)(=O)c2ccc3c(c2)OCCO3)cc1 | inactive
